{"source": "PubChem BioAssay (NCATS)", "note": "Inconclusive results are not listed. Calls of active or inactive are those of the source. The call rests on the fitted dose curve; in most records, active means well fitted cell-killing curve with a large enough effect; inconclusive means small, poorly fitted or top-dose-only effect, or effect the other way; inactive means no such curve, though single readings can be large or run the other way. Potency means the concentration at half of the fitted maximal effect.", "data": [{"test": "Quantitative High-Throughput drug screen in 47 multiple myeloma cell lines against the NCATS MIPE library collection: KHM11_PLB cell viability assay (AID 1918962); further: nearly all actives have a fitted effect of over 35% in size;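 on viability, % of DMSO control: 0% = media only wells and 100% = DMSO treated cells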", "conditions": "KHM11 myeloma cell viability, CellTiter-Glo ATP luminescence, 48 h; series mostly up to 45.8 µM; viability, % of DMSO control: at the top concentration", "in_short": "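Primary qHTS used for cherry-picking: cells at 500/well, library compounds for 48 h (37C, 5% CO2), luminescent ATP assay.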", "values": [{"smiles": "c1ccc(CCCN2CCN(CCOC(c3ccccc3)c3ccccc3)CC2)cc1", "Potency": "16.6 µM (active)"}, {"smiles": "CC(=O)Nc1ccc(OC[C@](C)(O)C(=O)Nc2ccc([N+](=O)[O-])c(C(F)(F)F)c2)cc1", "viability, % of DMSO control": "98.1% (inactive)"}, {"smiles": "CC(C)(O)C(=O)Nc1ccc([N+](=O)[O-])c(C(F)(F)F)c1", "Potency": "20.9 µM (active)"}, {"smiles": "CCCC[N+]1(C)[C@H]2CC(OC(=O)[C@H](CO)c3ccccc3)C[C@H]1[C@H]1O[C@H]12", "note": "(some centres not stated)", "viability, % of DMSO control": "69.7% (inactive)"}, {"smiles": "COC1=C[C@@H]2[C@@H]3Cc4ccc(OC)c(O)c4[C@]2(CCN3C)CC1=O", "Potency": "4.69 µM (active)"}, {"smiles": "Clc1ccccc1C(c1ccccc1)(c1ccccc1)n1cccn1", "viability, % of DMSO control": "127% (inactive)"}, {"smiles": "CCCCCC[C@H]1C(=O)O[C@H](C)[C@H](NC(=O)c2cccc(NC=O)c2O)C(=O)O[C@@H](C)[C@@H]1OC(=O)CC(C)C", "Potency": "0.105 µM (active)"}, {"smiles": "CC=C(C)C(=O)O[C@H]1C(C)=C2[C@@H]3OC(=O)[C@@](C)(O)[C@@]3(O)[C@@H](OC(=O)CCC)C[C@](C)(OC(C)=O)[C@@H]2[C@@H]1OC(=O)CCCCCCC", "Potency": "0.332 µM (active)"}, {"smiles": "N#C[C@H](O[C@@H]1O[C@H](CO[C@@H]2O[C@H](CO)[C@H](O)[C@H](O)[C@H]2O)[C@H](O)[C@H](O)[C@H]1O)c1ccccc1", "Potency": "23.5 µM (active)"}, {"smiles": "CN1CCN(c2ccc([N+](=O)[O-])c3no[n+]([O-])c23)CC1", "Potency": "14.8 µM (active)"}, {"smiles": "COc1ccc(C(=O)c2c(C)n(CCN3CCOCC3)c3cc(I)ccc23)cc1", "viability, % of DMSO control": "105% (inactive)"}, {"smiles": "C[C@H]1CCCC=CC2C[C@H](O)C[C@@H]2[C@H](O)C=CC(=O)O1", "note": "(some centres not stated)", "viability, % of DMSO control": "6.04% (inactive)"}]}]}
